Data taken from PubChem BioAssay AID686978 (National Center for Advancing Translational Sciences (NCATS), 2013).
Where “and” joins values, the source holds several entries; their conditions need not be identical. Equal values may be shown once. Hit rate of the full screen: of about 420,000 compounds, about 64,000 (15%) were called active. Inconclusive results (about 27%) are left out. Only a sample is shown. Unmarked numbers belong to inactive results. The call rests on the fitted dose curve; in most records, active means well fitted inhibition curve with a large enough effect; inconclusive means small, poorly fitted or top-dose-only effect; inactive means flat fitted curve, though single readings scatter.

Assay: qHTS for Inhibitors of human tyrosyl-DNA phosphodiesterase 1 (TDP1): qHTS in cells in absence of CPT; further: nearly all actives have a fitted effect of over 55% in size
Conditions: DT40 Tdp1-/- hTDP1 cells, no CPT, ATP luminescence, 48 h; activity change, negative = growth inhibition: at 46.2 µM (top of the series)
Method in brief: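 Luminescent ATP content (CellTiter-Glo) served as the growth readout. Knockout chicken DT40 cells expressing human TDP1 were exposed to compounds without camptothecin for a minimum 48 hr at 37 °C.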
On the % scale 0 is the no-effect control and ±100 the full control effect; potency means the concentration at half of the fitted maximal effect.

Row | Structure (SMILES) | activity change, negative = growth inhibition [%] | Potency
1 | CC(=O)N1CCCc2cc(S(=O)(=O)N3CCCC(C(=O)N4CCN(c5cccc(Cl)c5)CC4)C3)ccc21 (stereo not given) | – | 2.59 µM (active) and 8.2 µM (active)
2 | O=C(COc1ccccc1)Nc1cc2c3c(c1)CC(=O)N3CCC2 | -10.3 | –
3 | Cc1ccc(C(=O)NCC(c2cccs2)N(C)C)cc1S(=O)(=O)N1CCOCC1 (stereo not given) | 19.3 | –
4 | Fc1ccccc1OCCSc1nc2ccccc2o1 | -13.3 | –
5 | O=C(/C=C/c1ccc(Cl)cc1)N1CCN(c2ccccc2[N+](=O)[O-])CC1 | -28.2 | –
6 | Cc1cccc(NC(=O)N(Cc2cc3cc(C)cc(C)c3[nH]c2=O)CC2COCCO2)c1 (stereo not given) | – | 16.4 µM (active)
7 | Cc1cccc(NC(=O)Cn2c(C(F)(F)F)nc3ccccc32)c1C | -20.7 | –
8 | O=C(NCCc1ccccc1)c1ccc(OCCOc2ccccc2)cc1 | 2.77 | –
9 | Cc1ccsc1C1C(C#N)=C(N)OC2=C1C(=O)CC(C)(C)C2 (stereo not given) | -19.9 | –
10 | CCOc1ccc(-c2n[nH]c3c2C(c2ccccc2OC)N(c2ccc(Br)cc2)C3=O)cc1 (stereo not given) | – | 14.6 µM (active)
11 | CC(C)c1ccc(NC(=O)CCN2C(=O)c3ccc([N+](=O)[O-])cc3C2=O)cc1 | -9.27 | –
12 | CSCCC(=O)N1CCCC(CNC(=O)c2ccccc2Cl)C1 (stereo not given) | -18.6 | –
13 | COc1ccc(S(=O)(=O)N(CC(=O)NCc2ccco2)c2ccc(F)cc2)cc1 | -16 | –
14 | Cc1cc(=O)cc(C)n1-c1ccc(Cl)c(Cl)c1 | 2.04 | –
15 | Nc1ncnc2c1ncn2[C@@H]1O[C@H](CNCc2cccn2-c2nccs2)[C@@H](O)[C@H]1O | -22.8 | –
16 | Cc1ccccc1NC(=O)COc1cccc2c1CCNC2=O | -29.1 | –
17 | COc1cc(/C=N/NC(=O)CCc2n[nH]c(=O)[nH]c2=O)ccc1O | -23.5 | –
18 | COc1ccc([C@H]2CC(=O)C=C(c3ccc(OC(F)(F)F)cc3)C2)cc1OC | – | 16.4 µM (active)
19 | CCC(C)NCC(=O)Nc1ccc([N+](=O)[O-])cc1C(=O)Nc1ccccc1F (stereo not given) | -23 | –
20 | CCN1CCN(CCCNC(=O)c2cnn(-c3ccc(C)cc3C)c2C2CCN(C(=O)OC(C)(C)C)CC2)CC1 | – | 20.6 µM (active)
21 | CC(=O)c1sc(N/N=C\c2ccc(C)cc2)nc1C | -6.34 | –
22 | Cc1ccc(/C(N)=N/OC(=O)COc2ccc(Cl)c(C)c2)cc1 | -38.7 | –
23 | O=C(Nc1ccc(S(=O)(=O)Nc2ncccn2)cc1)c1cncc(Br)c1 | -5.2 | –
24 | CCCCN(C(=O)C(CCSC)N1C(=O)c2ccccc2C1=O)c1c(N)n(CCC)c(=O)[nH]c1=O (stereo not given) | 19 | –

Row | Structure (SMILES) | activity change, negative = growth inhibition [%] | Potency
25 | CCn1ncc(CNC(=O)C2(C)CC2(Br)Br)c1C (stereo not given) | -2.88 | –
26 | CN(C(=O)CC1C(=O)NCCN1Cc1ccc2ccccc2c1)C1CCOCC1 (stereo not given) | 5.39 | –
27 | CCN(CC)C(=O)c1nc[nH]c1C(=O)N(C)Cc1ccccc1 | 1.62 | –
28 | Cc1c(CN2CCCCC2)c(O)n(CCO)c(=O)c1C#N | 3.18 | –
29 | Cc1ccc(CSc2nc3ccsc3c(=O)n2CCC(C)C)cc1 | – | 23.1 µM (active)
30 | O=c1ccn([C@@H]2O[C@H](CNS(=O)(=O)c3cc4ccccc4s3)[C@@H](O)[C@H]2O)c(=O)[nH]1 | -15.3 | –
31 | C=CCn1c(C)cc(C(=O)CN2C(=O)c3ccccc3C2=O)c1C | -25.9 | –
32 | O=c1nc(N/N=C/c2ccco2)cn[nH]1 | -3.94 | –
33 | COC(=O)[C@@H](NC(=O)Nc1cc(Cl)ccc1C)C(C)C | -2.95 | –
34 | CCOc1ccc(NS(=O)(=O)c2ccc(N)cc2)nn1 | -12.4 | –
35 | CCOC(=O)c1ccccc1NC(=O)c1sc2nc(-c3ccc(F)cc3)cn2c1C | -0.672 | –
36 | COc1cc(Cl)c(C)cc1NC(=O)CSc1nnc(-c2cccnc2)n1Cc1ccco1 | -22.2 | –
37 | CNC(=O)c1sc(Nc2ccc(OCc3ccccc3)cc2)nc1C | – | 13 µM (active)
38 | COc1ccc(NC(=O)CN(C)C(=O)c2ccc(NC3CC3)c([N+](=O)[O-])c2)cc1 | -4.51 | –
39 | Cc1cc2nn(-c3ccc(Cl)cc3)nc2cc1NC(=O)C(C)C | -7.99 | –
40 | Cc1cc2c3ccccc3[nH]c(=O)n2n1 | -23.3 | –
41 | Cc1noc(C)c1S(=O)(=O)N(C)C[C@H]1Oc2c(NC(=O)Nc3ccc4c(c3)OCO4)cccc2C(=O)N([C@H](C)CO)C[C@@H]1C | -22 | –
42 | CC(C)Cc1nc(Cl)c(C#N)c2c1CCC2 | -18.1 | –
43 | COC(=O)c1ccc(CSc2nnc(NC(C)C)s2)cc1 | – | inactive
44 | O=C(c1cccs1)N1CCCC(c2nc(-c3ccc(F)cc3)no2)C1 (stereo not given) | – | 16.4 µM (active)
45 | COc1ncnc2c1ncn2CCCNCCN1CCOCC1 | 12.5 | –
46 | COc1cccc(N2CC(C(=O)Nc3c(C)cccc3C)CC2=O)c1 (stereo not given) | – | inactive
47 | Cc1ccc(OCC(=O)Nc2ccc(-c3nc4ncccc4o3)cc2)cc1 | -27.8 | –
48 | CC1CCCCN1CC(=O)N1CCCc2c1c(=O)oc1ccc(OCc3ccccc3)cc21 (stereo not given) | – | 4.61 µM (active)

Row | Structure (SMILES) | activity change, negative = growth inhibition [%] | Potency
49 | CC1(C)OC(=O)C(=CNC(CO)C(=O)O)C(=O)O1 (stereo not given) | -11.9 | –
50 | COc1ccc(C)cc1-n1nnnc1SCc1nc2ccccc2c(=O)[nH]1 | – | 9.2 µM (active)
51 | Clc1nc(NC2CCCC2)nc(N2CCOCC2)n1 | -27.4 | –
52 | Nn1c(SCc2ccccc2)nnc1C1CCCCC1 | -9.36 | –
53 | COc1cccc(NC(=O)C2CCCN(c3ncnc4c3nc3n4CCCCC3)C2)c1 (stereo not given) | – | 20.6 µM (active)
54 | CN(C(=O)COC(=O)c1nc(Cl)ccc1Cl)C1CCS(=O)(=O)C1 (stereo not given) | 8.66 | –
55 | CCCC(=O)Nc1ccc2c(c1)nc1n2CCSC1 | -2.08 | –
56 | CCN1CCN(Cc2nc3c(c(=O)n(C)c(=O)n3C)n2CC(=O)c2ccccc2)CC1 | 1.2 | –
57 | Cn1c(=O)[nH]c(=O)c2c1nc(Br)n2CCCCSc1nc2ccccc2o1 | – | 18.4 µM (active)
58 | COc1cccc(NC(=O)C2c3cc(OC)c(OC)cc3C(=O)N(C)C2c2cccnc2)c1 (stereo not given) | -16.5 | –
59 | O=C(c1cccs1)c1cn(CCOc2ccc(Cl)cc2)c2ccccc12 | – | 7.31 µM (active)
60 | N#CCSc1nc2ccc(N3CCOCC3)cc2c(=O)n1CCc1ccccc1 | – | 20.6 µM (active)
61 | CCn1ccnc1CNC(=O)CC1C(=O)NCCN1CCCc1ccccc1 (stereo not given) | 9.87 | –
62 | CN1CCN(CC(=O)Nc2cccc([N+](=O)[O-])c2)CC1 | -6.25 | –
63 | CCC(=O)c1ccc(OCC(=O)OCC(=O)NC2CCCCCC2)cc1 | -17 | –
64 | O=[N+]([O-])c1ccccc1NCc1ccccc1Cl | -17 | –
65 | O=C(Nc1cccnc1)c1cc([N+](=O)[O-])ccc1Cl | -29.7 | –
66 | Cc1ccc(S(=O)(=O)N2CC[C@H]3[C@@H](C2)C(=O)C[C@@H](c2ccccc2)N3S(=O)(=O)c2ccc(C)cc2)cc1 | -10.3 | –
67 | CCOc1ccc(NC(=O)c2ncoc2-c2ccco2)cc1 | -37.2 | –
68 | Cc1ccccc1OCc1ccc(-c2nc(C#N)c(N3CCCCC3)o2)o1 | – | 23.1 µM (active)
69 | CCc1ccc(CN2C(=O)c3ccccc3C2C(=O)NCC2CCCO2)cc1 (stereo not given) | 8.07 | –
70 | COc1ccc(OC)c(-n2nnc3c(sc4nc(C)c(Br)c(C)c43)c2=O)c1 | 1 | –
